Laboratory results from PubChem BioAssay (Tox21).
Inconclusive results are not listed. Where a call stands in place of a potency, no number is given. The source made the active and inactive calls. The call rests on the fitted dose curve; in most records, active means well fitted activation curve with a large enough effect in the repeat runs; inconclusive means weak or mixed curves; inactive means no such curve, though single readings can be large or run the other way.

Target: Nuclear receptor subfamily 1 group I member 2 (Homo sapiens) (UniProt O75469)
Experiment: Human pregnane X receptor (PXR) small molecule agonists, qHTS assay (AID 1346982); further: nearly all actives have a fitted effect of over 35% in size
Conditions: PXR-Luc HepG2, CYP3A4 luciferase reporter, 24 h; series mostly up to 92.4 µM
Description: National Center for Advancing Translational Sciences [NCATS]
NIH Chemical Genomics Center [NCGC]
U.S. Environmental Protection Agency [EPA]
National Institutes of Environmental Health Sciences [NIEHS]
National Toxicology Program [NTP]
The human pregnane X receptor (hPXR) regulates the expression of several drug metabolizing enzymes and induction of these proteins is a major mechanism for developing drug resistance in cancer. One such key enzyme catalyzing the drug metabolism is cytochrome P450 3A4 (CYP3A4). Changes in CYP3A4 expression affect drug metabolism, thereby reducing the therapeutic efficacy and altering toxicological response to a drug and which finally causes adverse drug interaction. To screen Tox21 libraries for compounds that activate hPXR-mediated CYP3A4 gene expression, PXR-Luc HepG2 cells were used.
PXR-Luc HepG2 cells were dispensed at 2,000 per well in 5uL of assay medium containing 5% charcoal-stripped FBS into white solid bottom 1536-well plates (Corning Life Sciences, Corning, NY) using a Multidrop Combi (Thermo Scientific, Waltham, MA) dispenser. The assay plates were incubated at 37 C and 5% CO2 for 5hr, and then 23nL of compounds dissolved in DMSO and positive control were transferred using a Pintool station (Wako, San Diego, CA). The assay plates were incubated at 37C and 5% CO2 for 24hr. For luciferase read, 4uL of ONE-Glo reagent (Promega Corporation, Madison, WI) was added to each well of the assay plates using Flying Reagent Dispenser (FRD, Aurora Discovery, San Diego, CA) and incubated the assay plates at room temperature for 30min. The luminescence signal was quantified using a ViewLux plate reader (Perkin Elmer, Shelton, CT).
Potency means the concentration at half of the fitted maximal effect.

Sequence of Nuclear receptor subfamily 1 group I member 2 (Homo sapiens) (O75469 whole entry, looked up): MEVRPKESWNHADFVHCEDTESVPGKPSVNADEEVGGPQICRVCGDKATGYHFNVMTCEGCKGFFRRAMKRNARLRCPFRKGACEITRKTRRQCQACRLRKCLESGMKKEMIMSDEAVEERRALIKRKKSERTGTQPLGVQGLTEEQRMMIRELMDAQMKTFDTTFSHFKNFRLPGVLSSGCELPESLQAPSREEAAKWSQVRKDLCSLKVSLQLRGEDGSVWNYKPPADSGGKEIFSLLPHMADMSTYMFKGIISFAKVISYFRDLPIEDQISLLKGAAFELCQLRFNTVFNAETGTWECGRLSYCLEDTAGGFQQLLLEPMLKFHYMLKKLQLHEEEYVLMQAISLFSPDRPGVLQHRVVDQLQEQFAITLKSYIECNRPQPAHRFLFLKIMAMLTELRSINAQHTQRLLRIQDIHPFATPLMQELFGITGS

For `C=CCON/C(CCC)=C1\C(=O)CC(C)(C)C(C(=O)OC)=C1O`, which Potency is on record?
The Potency was “inactive”.

With `Cc1cc(N)no1` as the compound, how does the Potency read?
Its Potency is “inactive”.

`CCCC(C)C(O)CC` (stereo not given) was tested. Which Potency did it give?
The Potency was “inactive”.

Which Potency does the source give for `O=C1CC2(CCCC2)CC(=O)N1CCNCC1COc2ccccc2O1` (stereo not given) here?
Its Potency is 13.3 µM (active).

`CC(C)(C)c1ccc(C(=O)CCCCl)cc1` was tested. Which Potency did it give?
Its Potency is 26.6 µM (active).

`c1coc(Cn2cccc2)c1` was tested. Which Potency did it give?
The Potency was “inactive”.

Which Potency does the source give for `CC(C)OC(=O)C(C(=O)OC(C)C)=C1SC=CS1` here?
The Potency was 26.6 µM (active).

Which Potency does the source give for `COC(=O)c1c(C)cc(O)c(C)c1O` here?
Its Potency is 61.1 µM (active).

With `CCCCC(O)/C=C(C)/C=C/C=C/C(=O)N1CCCC1=O` (stereo not given) as the compound, how does the Potency read?
The Potency was “inactive”.

How did the Potency turn out when `C/C=C(\C)C=O` was run?
The Potency was “inactive”.

Which Potency does the source give for `CC(C)C(C)C` here?
Its Potency is “inactive”.

`O=Cc1ccc(C(=O)O)cc1` was tested. Which Potency did it give?
Its Potency is “inactive”.

For `CCC(C)c1nccnc1OC` (stereo not given), which Potency is on record?
Its Potency is “inactive”.

`CC(=O)Nc1ccc(OCCOCCOc2ccc(NC(C)=O)cc2)cc1` was tested. Which Potency did it give?
The Potency was “inactive”.

`N#CC1(N)CCCCC1` was tested. Which Potency did it give?
Its Potency is “inactive”.

How did the Potency turn out when `O=P(O)(O)C(O)(Cc1cccnc1)P(=O)(O)O` was run?
The Potency was “inactive”.

Which activation does the source give for `C[C@@H]1NC(=O)[C@@H](N)CNC(=O)[C@H](C2CCNC(N)=N2)NC(=O)/C(=C/NC(N)=O)NC(=O)[C@H](CNC(=O)C[C@@H](N)CCCN)NC1=O` (stereo not given in full) here?
The activation was -4.64% [at 0.349 µM] (inactive).

`C=CC(=O)OCC[N+](C)(C)C` was tested. Which Potency did it give?
The Potency was “inactive”.

For `CC/C=C/CCCCCCCCCCOC(C)=O`, which Potency is on record?
The Potency was “inactive”.

Which Potency does the source give for `COCc1nnc(-c2ccc[n+]([O-])c2)n1-c1c(Cl)c(Cl)cc2[nH]c(=O)c(=O)[nH]c12` here?
Its Potency is “inactive”.

For `Nc1nc(Cl)cc(Cl)n1`, which Potency is on record?
The Potency was “inactive”.

`CCCc1ccc(O)c(OC)c1` was tested. Which Potency did it give?
Its Potency is “inactive”.

For `O=C(O)Cc1ccccc1Oc1ccc(Cl)cc1Cl`, which Potency is on record?
The Potency was “inactive”.

`O=S(=O)(O)CC(O)CCl` (stereo not given) was tested. Which Potency did it give?
The Potency was “inactive”.

Which Potency does the source give for `CC1=C(O)C(=O)CO1` here?
Its Potency is “inactive”.

With `CC(=O)OC/C=C(/C)CCC=C(C)C` as the compound, how does the Potency read?
The Potency was “inactive”.

With `O=CN1CCCCC1` as the compound, how does the Potency read?
The Potency was “inactive”.

With `CC(=O)c1ccc(O)c(C(N)=O)c1` as the compound, how does the Potency read?
Its Potency is “inactive”.

How did the Potency turn out when `Clc1cc(Cl)c(Cl)c(Cl)c1Cl` was run?
The Potency was “inactive”.

`CCOC(=O)c1ccc(N(C)C)cc1` was tested. Which Potency did it give?
Its Potency is 54.5 µM (active).

How did the Potency turn out when `COC(=O)N/N=C/c1c[n+]([O-])c2ccccc2[n+]1[O-]` was run?
The Potency was “inactive”.

With `CCO[Si](CC(C)C)(OCC)OCC` as the compound, how does the Potency read?
The Potency was 9.69 µM (active).

`Cc1cccc(N)n1` was tested. Which Potency did it give?
The Potency was “inactive”.

Which Potency does the source give for `CCc1ncc(C)[nH]1` here?
Its Potency is “inactive”.

With `CCOCCOCCOC(C)=O` as the compound, how does the Potency read?
The Potency was “inactive”.

Which Potency does the source give for `CCO/C=C1\N=C(c2ccccc2)OC1=O` here?
The Potency was “inactive”.

With `Cc1ccc(OC(=O)CC(C)C)cc1` as the compound, how does the Potency read?
The Potency was “inactive”.

Which Potency does the source give for `CC(=O)Oc1ccc(C(C)=O)cc1` here?
The Potency was “inactive”.

`O=C(O)CCCCCCCCCC(=O)O` was tested. Which Potency did it give?
The Potency was “inactive”.

With `CCCCC(CC)COC(=O)CC#N` (stereo not given) as the compound, how does the Potency read?
The Potency was 2.73 µM (active).
